# In PubChem BioAssay (NCATS):
# Several values for one entry are separate records, joined by “and”; a condition that tells them apart may be missing. Equal values may be shown once. Inconclusive results are not listed. Activity calls are given as the source filed them. Unless noted, calls come from the whole dose curve; as a rule, active = well fitted curve in the direction sought with a large enough effect; inconclusive = small, poorly fitted or top-dose-only effect, or another doubt; inactive = no such curve, though single readings can be large; an effect the other way counts as inactive or inconclusive.
# Columns and labels:
# [1] = biological target: Estrogen receptor (Homo sapiens) (UniProt P03372); experiment: qHTS assay for small molecule agonists of estrogen receptor alpha signaling (AID 588514; calls by dose curve;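 note: 0% = vehicle only and 100% = reference agonist; nearly all actives have a fitted effect of over 70% in size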)
# Summary of the method: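 ER-alpha-UAS-bla GripTite HEK293 cells, 5000/well in 2% charcoal/dextran-stripped FBS medium, treated with compound titrations 18 h at 37 C. CCF4 beta-lactamase read by fluorescence after 2 h RT; normalised to 20 nM 17-beta-estradiol (100%) and DMSO (0%), Hill fit for EC50 and efficacy.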
# [2] = biological target: Glucocorticoid receptor (Homo sapiens) (UniProt P04150); experiment: qHTS assay for small molecule agonists of glucocorticoid receptor signaling (AID 588532; active = well fitted curve in the direction sought with a large enough effect in the signal ratio, with a control signal flat; the % refers to the signal ratio;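 note: 100% = dexamethasone at 0.1 µM and 0% = DMSO only wells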); conditions: HeLa MMTV-bla, beta-lactamase ratio, agonist, 18 h; stronger effect = higher value; percent of dexamethasone control, DMSO zero
# Summary of the method: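 Titration series, up to 92 uM, applied to GRE-bla HeLa cells for 18 h at 37 C. Detection by CCF4 FRET substrate after 2 h at RT.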
# [3] = biological target: Glucocorticoid receptor (Homo sapiens) (UniProt P04150); experiment: qHTS assay for small molecule antagonists of glucocorticoid receptor signaling (AID 588533; active = well fitted inhibition curve with a large enough effect in the signal ratio, with a control signal flat, not every such curve was filed as active; the % refers to the signal ratio;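 note: cells stimulated with 2 nM dexamethasone as agonist; % is set by controls: 0 for no effect and ±100 for the full control effect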)
# Summary of the method: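 Antagonist-mode qHTS: compound titrations added to GRE-bla HeLa cells, then dexamethasone 2 nM final; 18 h, 37 C. CCF4 FRET fluorescence normalized to dexamethasone and DMSO; IC50 from Hill fit.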
# [4] = qHTS assay for small molecule antagonists of peroxisome proliferator-activated receptor delta signaling (AID 588535; active = well fitted inhibition curve with a large enough effect in the signal ratio, with a control signal flat, not every such curve was filed as active; the % refers to the signal ratio;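 for max response: cells co-treated with a PPAR-delta agonist as stimulator during compound exposure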); conditions: HEK293T PPARd-UAS-bla, beta-lactamase FRET ratio, 18 h; 460 nm channel
# Summary of the method: (§1)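 Reporter: UAS-bla under PPAR-delta response element, HEK293T host. Medium: 2% charcoal/dextran FBS. Dosing: titration, 18 hrs, 37 C. Detection: CCF4, 2 hrs RT, 405 ex/460 and 530 em.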
# [5] = biological target: Peroxisome proliferator-activated receptor delta (Homo sapiens) (UniProt Q03181); experiment: as above
# Summary of the method: as §1
# [6] = biological target: Peroxisome proliferator-activated receptor gamma (Homo sapiens) (UniProt P37231); experiment: qHTS assay for small molecule agonists of peroxisome proliferator-activated receptor gamma signaling (AID 588536; active = well fitted curve in the direction sought with a large enough effect in the signal ratio, with a control signal flat, not every such curve was filed as active; the % refers to the signal ratio;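 note: 0% = DMSO basal wells and 100% = rosiglitazone at 2 µM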)
# Summary of the method: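 Ratiometric blue/green fluorescence (405 nm excitation; 460 and 530 nm emission) from CCF4-loaded HEK293 reporter cells serves as signal. Exposure to test compounds lasts 16 h at 37 C in medium containing 1% charcoal/dextran-treated serum.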
# [7] = biological target: Peroxisome proliferator-activated receptor gamma (Homo sapiens) (UniProt P37231); experiment: qHTS assay for small molecule antagonists of peroxisome proliferator-activated receptor gamma signaling (AID 588537; active = well fitted inhibition curve with a large enough effect in the signal ratio, with a control signal flat, not every such curve was filed as active; the % refers to the signal ratio;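 note: reporter cells co-stimulated with 50 nM rosiglitazone agonist during compound treatment; % of control where 0% means no effect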)
# Summary of the method: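 We seeded GeneBLAzer HEK293 reporter cells at 3000 per well, allowed 6-6.5 h attachment at 37 C, then co-treated with test compound titrations and 50 nM rosiglitazone overnight (16 h). Inhibition was quantified from 460/530 nm emission ratios.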
# [8] = qHTS assay for small molecule antagonists of retinoid X receptor alpha signaling (AID 588546; active = well fitted inhibition curve with a large enough effect in the signal ratio, with a control signal flat, not every such curve was filed as active; the % refers to the signal ratio;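 note: cells stimulated with 9-cis-retinoic acid as agonist; % is set by controls: 0 for no effect and ±100 for the full control effect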); conditions: HEK293T RXRa-UAS-bla, beta-lactamase ratio, antagonist mode; measured here: W530 green channel, cytotoxicity proxy
# Summary of the method: (§2)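 Beta-lactamase reporter inhibition, read as CCF4 fluorescence ratio (ex 405, em 460/530 nm) after 2 h at RT. HEK293T UAS-bla cells, 2500/well, were stimulated with 9-cis-RA at 500 or 100 nM final alongside test compound for 18 h at 37 C.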
# [9] = biological target: Retinoic acid receptor RXR-alpha (Homo sapiens) (UniProt P19793); experiment: as above; conditions: HEK293T RXRa-UAS-bla, beta-lactamase ratio, antagonist mode
# Summary of the method: as §2
# [10] = biological target: Thyroid hormone receptor beta (Homo sapiens) (UniProt P10828); experiment: qHTS assay for small molecule antagonists of thyroid hormone receptor beta signaling (AID 588547; active = well fitted inhibition curve with a large enough effect in the signal ratio, with a control signal flat, not every such curve was filed as active; the % refers to the signal ratio;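 note: cells stimulated with 0.4 nM T3 agonist during compound exposure; series mostly up to about 77 µM; % is set by controls: 0 for no effect and ±100 for the full control effect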); conditions: TR-UAS-bla HEK293, beta-lactamase ratio, antagonist mode, 18 h
# Summary of the method: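 TR-UAS-bla GripTite HEK293 cells in 2% charcoal/dextran FBS medium were preincubated 4 h at 37 C, given compound (0.59 nM to 92 uM) plus 0.4 nM T3 (final) for 18 h, then CCF4 for 2 h at RT; Hill fit gave IC50.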
# [11] = qHTS assay for small molecule activators of the p53 signaling pathway (AID 651743; active = well fitted activation curve with a large enough effect in the signal ratio, not every such curve was filed as active; the % refers to the signal ratio; note: series mostly up to about 92 µM; % of control where 0% means no effect); conditions: HCT-116 p53RE-bla, beta-lactamase FRET ratio, 16 h; activation: stronger effect = higher value
# Summary of the method: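 Cell-based beta-lactamase reporter (p53 response elements, HCT-116 background). After a 5-hour preincubation, cells received compound for 16 hours at 37 C; substrate development ran 2 hours at room temperature.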
# [12] = qHTS assay for small molecule activators of the nuclear factor-kappa B (NF-kB) signaling pathway (AID 651749; active = well fitted activation curve with a large enough effect in the signal ratio; the % refers to the signal ratio; note: series mostly up to about 77 µM; % of control where 0% means no effect); conditions: NF-kB-bla ME-180 cells, beta-lactamase FRET ratio, 16 h; stronger effect = higher value
# Summary of the method: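 Screening used 2,000 ME-180 reporter cells per well exposed to pinned compound (23 nL) or DMSO; after 16 hr at 37C, beta-lactamase expression under NF-kB control was assessed through FRET.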
# [13] = qHTS assay for environmental chemicals that activate the Aryl hydrocarbon Receptor (AhR) signaling pathway (AID 651777); conditions: 1A2-DRE human hepatoma cells, luciferase, 24 h; activation: stronger effect = higher value; note: % of control where 0% means no effect; nearly all actives have a fitted effect of over 15% in size
# Summary of the method: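 Measured luciferase activity, read 30 min after One-Glo addition at room temperature, from human hepatoma cells bearing a dioxin response element–CYP1A2 promoter reporter and exposed to compound for 24 hr at 37 C.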
# [14] = biological target: Peroxisome proliferator-activated receptor alpha (Homo sapiens) (UniProt Q07869); experiment: qHTS assay for small molecule agonists of the peroxisome proliferator-activated receptor alpha (PPARalpha) signaling pathway (AID 651778); conditions: PathHunter PPARalpha complementation, chemiluminescence, 6 h; max response: stronger effect = higher value; note: % of control where 0% means no effect
# Summary of the method: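 Cells plated at 2,000/well and held overnight at 37 C, 5% CO2, then compound added by pin tool for 6 hr; after PathHunter detection reagent and 60 min at room temperature, chemiluminescence from enzyme complementation was read.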
# [15] = qHTS assay for small molecule agonists of the antioxidant response element (ARE) signaling pathway measured by Nrf2-dependant transcriptional activity (AID 720636; active = well fitted curve in the direction sought with a large enough effect in the repeat runs; an effect the other way counts as inactive or inconclusive;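 note: HepG2 cells with an ARE-driven luciferase reporter; % of control where 0% means no effect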)
# Summary of the method: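 In HepG2 cells engineered with an Nrf2-responsive luciferase gene, ARE induction was quantified as luminescence after 16 hr compound treatment at 37 C.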
# [16] = qHTS assay for small molecule agonists of the antioxidant response element (ARE) signaling pathway measured by Nrf2-dependant transcriptional activity - cell viability counter screen (AID 720653; active = well fitted curve in the direction sought with a large enough effect in the repeat runs; an effect the other way counts as inactive or inconclusive; note: % is set by controls: 0 for no effect and ±100 for the full control effect); conditions: ARE-bla HepG2 viability, CellTiter-Glo ATP luminescence, 16 h; max response: stronger effect = lower value
# Summary of the method: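 ARE-bla HepG2 cells (2,000/well) rested 5 hrs at 37C/5% CO2, then exposed to compounds in DMSO for 16 hrs. Viability was read in the same wells as intracellular ATP by luminescence, 30 min at room temperature after reagent addition.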
# [17] = qHTS assay for cell viability of HEK293 cells (AID 743288); conditions: ATP luminescence (CellTiter-Glo), 18 h; max response: stronger effect = lower value; note: % is set by controls: 0 for no effect and ±100 for the full control effect; nearly all actives have a fitted effect of over 50% in size
# Summary of the method: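 Luminescent ATP quantitation served as the viability read-out. Cells (parental HEK293, 2,000/well) received compounds after at least 5 h at 37 C and were exposed for 18 h before a 30 min room-temperature reagent step.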
# [18] = qHTS assay for cell viability of the p53RE-bla HCT-116 cell line (AID 743292); note: % is set by controls: 0 for no effect and ±100 for the full control effect; nearly all actives have a fitted effect of over 55% in size
# Summary of the method: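 Intracellular ATP of p53RE-bla HCT-116 cells measured by luciferase luminescence following 16 h compound incubation at 37 C; DMSO-only wells served as vehicle controls.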
# [19] = biological target: Glutathione peroxidase 1 (Homo sapiens) (UniProt P07203); experiment: Primary qHTS Assay for Inhibitors of Recombinant Selenoprotein Glutathione Peroxidase 1 (GPX1) (AID 1845191); note: nearly all actives have a fitted effect of over 65% in size
# Summary of the method: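 Recombinant GPX1 (10 nM final) was preincubated with compound for 30 min at room temperature, then reacted with 1 mM GSH, 0.5 mM CHP, 0.5 mM NADPH and 100 nM glutathione reductase; NADPH fluorescence (340/450 nm) was read at 0 and 15 min.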
# [20] = biological target: Phospholipid hydroperoxide glutathione peroxidase GPX4 (Homo sapiens) (UniProt P36969); experiment: Primary qHTS Assay for Inhibitors of Recombinant Selenoprotein Glutathione Peroxidase 4 (GPX4) (AID 1845192); note: nearly all actives have a fitted effect of over 65% in size
# Summary of the method: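 GR-coupled readout: 100 nM GR, 1 mM GSH, 0.5 mM NADPH; NADPH fluorescence (ex 340/em 450 nm) read at t=0 and after 15 min RT. GPX4 200 nM, preincubated 30 min with compound; substrate 0.5 mM CHP.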
# [21] = biological target: Nuclear receptor subfamily 1 group I member 2 (Rattus norvegicus) (UniProt Q9R1A7); experiment: qHTS assay for small molecule activators of the rat pregnane X receptor (rPXR) signaling pathway (AID 651751; call rule not given here; note: 0% is about no effect); conditions: rPXR reporter cells, luciferase (One-Glo), 24 h
# [22] = qHTS drug screen for cell cycle checkpoint inhibitors in PARPi-resistant BRCA-mutant ovarian cancer cell lines. (AID 1963452; calls by dose curve); conditions: PEO1/OlaR viability, CellTiter-Glo luminescence, 96 h, stronger effect = lower value
# Summary of the method: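 PEO1, PEO4 and PEO1/OlaR ovarian cancer cells, 600 per well, exposed 96 h at 37C to a dilution series. Viability read by CellTiter-Glo luminescence, normalized to DMSO and empty wells; activity summarized as Z-AUC.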
# [23] = biological target: Cytochrome P450 1A2 (Homo sapiens) (UniProt P05177); experiment: p450-cyp1a2 (AID 410; calls by dose curve; note: potency is the fitted concentration of half-maximal effect)
# Summary of the method: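 20nM CYP1A2 with 100uM Luciferin-ME (at Km) in 100mM KPO4; compound preincubated 10 min, NADPH regeneration added, 60 min at room temperature. Luciferin quantified by luminescence after detection reagent; normalized to 57 uM furafylline.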
# [24] = biological target: Glucocorticoid receptor (Homo sapiens) (UniProt P04150); experiment: GR-GFP Redistribution (AID 450;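 active = compounds whose dose series gives a full or clear partial fitted curve of increased nuclear translocation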; note: potency is the fitted concentration of half-maximal effect); conditions: U2OS GR-GFP nuclear translocation, laser cytometry, 2 h
# [25] = biological target: Glucocorticoid receptor (Homo sapiens) (UniProt P04150); experiment: GR-EFC Redistribution (AID 451; calls by dose curve; note: potency is the fitted concentration of half-maximal effect); conditions: CHO-K1 GR-EFC translocation, beta-gal luminescence, 2 h
# Summary of the method: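 CHO-K1 cells stably expressing nuclear-localized β-gal enzyme acceptor and GR fused C-terminally to the enzyme donor fragment; ligand-driven nuclear translocation restores β-gal by complementation. Compounds titrated up to 46 uM final, 2 h at 37 °C; luminescence read.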
# [26] = biological target: Mitogen-activated protein kinase 10 (Mus musculus) (UniProt Q61831); experiment: JNK3 AlphaScreen Assay (AID 530; active = well fitted curve in either direction with a large enough effect, not every such curve was filed as active;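 note: kinase came from lysate of stimulated human HepG2 cells; potency is the fitted concentration of half-maximal effect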)
# Summary of the method: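 Inhibitors reduce antibody binding to phosphorylated biotin-cJun, lowering AlphaScreen luminescence. Lysates from HepG2 cells pre-activated by IL-1beta plus TNF-alpha supplied JNK3; compounds were titrated.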
# [27] = biological target: Cytochrome P450 3A4 (Homo sapiens) (UniProt P08684); experiment: qHTS Assay for Inhibitors and Substrates of Cytochrome P450 3A4 (AID 884); note: potency is the fitted concentration of half-maximal effect; nearly all actives have a fitted effect of over 50% in size
# Summary of the method: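 20 nM human CYP3A4 with 25 uM Luciferin-PPXE (at KM) in 200 mM KPO4, preincubated 10 min with compound; NADPH regeneration started a 60 min RT reaction. Luciferin detected by luminescence, normalized to 57 uM ketoconazole as full inhibition.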
# [28] = biological target: Cytochrome P450 3A4 (Homo sapiens) (UniProt P08684); experiment: qHTS Assay for Activators of Cytochrome P450 3A4 (AID 885); note: nearly all actives have a fitted effect of over 65% in size
# Summary of the method: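 Signal was normalized against complete inhibition by 57 uM ketoconazole. The reaction used 20nM CYP3A4 with 25uM Luciferin-PPXE, 10-min compound preincubation and a 60-min NADPH-supported step at RT.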
# [29] = biological target: Cytochrome P450 2D6 (Homo sapiens) (UniProt P10635); experiment: qHTS Assay for Inhibitors and Substrates of Cytochrome P450 2D6 (AID 891);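 note: luciferin methyl ether substrate demethylated by CYP2D6 with NADPH regeneration; % is set by controls: 0 for no effect and ±100 for the full control effect; nearly all actives have a fitted effect of over 60% in size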
# Summary of the method: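 Human CYP2D6 (5 nM) with 30 uM Luciferin-ME EGE (at Km) in 100 mM KPO4, compound preincubated 10 min, then NADPH regeneration system for 60 min at room temperature. Luciferin read by luminescence; normalized to 1.43 uM quinidine.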
# [30] = biological target: DNA dC->dU-editing enzyme APOBEC-3G (Homo sapiens) (UniProt Q9HC16); experiment: qHTS for inhibitors of Vif-A3G interactions: Validation (AID 588379); note: 0% is about no effect
# Summary of the method: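 HeLa cells stably expressing Vif and A3G-eYFP, 700 cells/well, incubated overnight at 37 deg C, then exposed to compound overnight at 37 deg C. Inhibition of Vif-mediated degradation read as increased yellow fluorescence (Ex 488/Em 500-530) by laser-scanning cytometry.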
# Peroxisome proliferator-activated receptor gamma (Homo sapiens), sequence (P37231 whole entry, looked up): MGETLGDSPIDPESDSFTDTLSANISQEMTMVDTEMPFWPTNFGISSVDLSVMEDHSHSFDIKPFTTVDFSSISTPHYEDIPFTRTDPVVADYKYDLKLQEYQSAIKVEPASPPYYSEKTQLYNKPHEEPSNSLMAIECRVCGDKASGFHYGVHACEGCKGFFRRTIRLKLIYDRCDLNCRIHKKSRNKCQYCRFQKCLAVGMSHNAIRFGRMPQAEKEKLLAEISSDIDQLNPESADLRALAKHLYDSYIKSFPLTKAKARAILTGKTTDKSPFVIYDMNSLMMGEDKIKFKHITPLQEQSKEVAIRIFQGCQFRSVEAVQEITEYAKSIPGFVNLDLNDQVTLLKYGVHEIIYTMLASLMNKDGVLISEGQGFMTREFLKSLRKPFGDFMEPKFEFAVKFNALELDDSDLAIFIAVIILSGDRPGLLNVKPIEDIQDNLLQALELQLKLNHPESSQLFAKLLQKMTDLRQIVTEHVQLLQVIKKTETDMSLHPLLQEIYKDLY
# Glucocorticoid receptor (Homo sapiens), sequence (P04150 whole entry, looked up, the tested form may be a part): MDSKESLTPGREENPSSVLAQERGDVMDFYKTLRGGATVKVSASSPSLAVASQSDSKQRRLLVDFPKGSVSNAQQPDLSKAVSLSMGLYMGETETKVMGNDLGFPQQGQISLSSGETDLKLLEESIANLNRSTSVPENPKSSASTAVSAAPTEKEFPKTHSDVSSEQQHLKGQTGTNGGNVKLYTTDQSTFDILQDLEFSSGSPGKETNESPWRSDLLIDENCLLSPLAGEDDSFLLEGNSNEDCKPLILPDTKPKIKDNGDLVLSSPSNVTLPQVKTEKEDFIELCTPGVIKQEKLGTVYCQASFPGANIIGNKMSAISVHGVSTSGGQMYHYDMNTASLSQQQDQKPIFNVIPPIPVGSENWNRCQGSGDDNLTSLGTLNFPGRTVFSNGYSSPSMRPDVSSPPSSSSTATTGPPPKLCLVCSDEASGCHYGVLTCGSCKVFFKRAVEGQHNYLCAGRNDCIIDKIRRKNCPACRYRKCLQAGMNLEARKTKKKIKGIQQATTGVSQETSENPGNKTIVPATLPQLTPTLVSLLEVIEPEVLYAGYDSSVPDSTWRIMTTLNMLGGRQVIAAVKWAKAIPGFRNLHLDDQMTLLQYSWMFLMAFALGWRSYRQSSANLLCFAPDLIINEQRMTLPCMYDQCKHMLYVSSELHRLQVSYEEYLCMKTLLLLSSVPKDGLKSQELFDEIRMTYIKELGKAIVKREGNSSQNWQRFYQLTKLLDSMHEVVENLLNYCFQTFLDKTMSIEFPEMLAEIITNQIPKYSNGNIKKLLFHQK
# Glutathione peroxidase 1 (Homo sapiens), sequence (P07203 whole entry, looked up): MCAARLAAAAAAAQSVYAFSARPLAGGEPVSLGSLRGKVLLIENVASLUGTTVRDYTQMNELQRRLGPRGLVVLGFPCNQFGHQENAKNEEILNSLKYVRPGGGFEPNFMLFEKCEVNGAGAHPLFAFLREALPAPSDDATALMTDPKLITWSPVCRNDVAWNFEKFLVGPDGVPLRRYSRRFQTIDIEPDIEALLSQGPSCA
# Retinoic acid receptor RXR-alpha (Homo sapiens), sequence (P19793 whole entry, looked up): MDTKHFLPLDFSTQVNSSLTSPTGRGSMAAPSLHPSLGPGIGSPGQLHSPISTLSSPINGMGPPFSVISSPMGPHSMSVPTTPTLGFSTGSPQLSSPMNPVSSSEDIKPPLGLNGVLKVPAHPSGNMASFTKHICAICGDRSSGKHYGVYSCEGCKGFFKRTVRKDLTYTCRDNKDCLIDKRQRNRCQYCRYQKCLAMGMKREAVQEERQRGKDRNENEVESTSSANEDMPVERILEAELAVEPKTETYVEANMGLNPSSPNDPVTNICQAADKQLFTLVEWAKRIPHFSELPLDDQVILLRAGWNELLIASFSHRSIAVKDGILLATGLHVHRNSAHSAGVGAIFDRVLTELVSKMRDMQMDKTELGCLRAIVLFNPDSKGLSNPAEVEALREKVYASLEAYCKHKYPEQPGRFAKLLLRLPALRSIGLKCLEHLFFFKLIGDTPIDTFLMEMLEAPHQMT
# Nuclear receptor subfamily 1 group I member 2 (Rattus norvegicus), sequence (Q9R1A7 whole entry, looked up): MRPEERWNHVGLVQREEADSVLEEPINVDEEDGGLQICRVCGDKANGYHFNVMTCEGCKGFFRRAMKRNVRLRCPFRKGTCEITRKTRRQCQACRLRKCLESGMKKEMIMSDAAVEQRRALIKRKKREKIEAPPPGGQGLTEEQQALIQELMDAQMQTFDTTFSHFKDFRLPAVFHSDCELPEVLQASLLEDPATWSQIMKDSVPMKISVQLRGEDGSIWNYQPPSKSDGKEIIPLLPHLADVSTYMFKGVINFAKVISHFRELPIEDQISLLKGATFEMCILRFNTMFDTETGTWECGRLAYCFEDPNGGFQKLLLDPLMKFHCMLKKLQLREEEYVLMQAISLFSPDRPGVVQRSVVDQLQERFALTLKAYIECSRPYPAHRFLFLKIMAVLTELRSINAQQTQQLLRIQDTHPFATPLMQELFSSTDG
# Estrogen receptor (Homo sapiens), sequence (P03372 whole entry, looked up): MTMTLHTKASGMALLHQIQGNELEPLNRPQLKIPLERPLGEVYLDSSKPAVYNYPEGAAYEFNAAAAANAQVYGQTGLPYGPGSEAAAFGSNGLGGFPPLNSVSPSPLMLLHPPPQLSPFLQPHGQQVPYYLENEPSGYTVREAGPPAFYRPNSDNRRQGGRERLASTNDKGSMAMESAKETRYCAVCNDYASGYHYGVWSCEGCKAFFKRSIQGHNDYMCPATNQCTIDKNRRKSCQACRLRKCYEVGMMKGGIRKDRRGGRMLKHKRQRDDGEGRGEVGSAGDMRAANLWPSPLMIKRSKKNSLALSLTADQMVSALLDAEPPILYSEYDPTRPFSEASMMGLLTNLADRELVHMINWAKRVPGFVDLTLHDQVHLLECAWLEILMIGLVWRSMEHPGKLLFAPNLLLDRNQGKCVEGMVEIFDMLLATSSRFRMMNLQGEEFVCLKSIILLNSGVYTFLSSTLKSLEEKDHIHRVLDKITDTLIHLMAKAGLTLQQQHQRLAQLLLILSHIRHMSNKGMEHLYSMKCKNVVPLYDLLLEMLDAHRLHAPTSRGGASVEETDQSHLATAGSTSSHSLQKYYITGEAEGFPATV
# Peroxisome proliferator-activated receptor delta (Homo sapiens), sequence (Q03181 whole entry, looked up): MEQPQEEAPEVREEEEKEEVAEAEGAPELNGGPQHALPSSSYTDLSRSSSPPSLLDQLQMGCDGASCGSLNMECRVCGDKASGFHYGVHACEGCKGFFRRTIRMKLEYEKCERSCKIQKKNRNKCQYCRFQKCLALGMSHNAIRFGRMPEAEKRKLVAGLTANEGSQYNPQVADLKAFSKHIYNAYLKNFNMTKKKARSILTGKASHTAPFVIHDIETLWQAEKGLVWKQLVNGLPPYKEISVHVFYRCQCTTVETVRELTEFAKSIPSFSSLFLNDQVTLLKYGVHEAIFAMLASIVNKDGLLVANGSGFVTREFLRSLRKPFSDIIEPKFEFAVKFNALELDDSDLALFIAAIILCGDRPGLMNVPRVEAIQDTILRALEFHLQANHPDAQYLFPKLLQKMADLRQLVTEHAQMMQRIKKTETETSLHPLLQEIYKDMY
# Thyroid hormone receptor beta (Homo sapiens), sequence (P10828 whole entry, looked up): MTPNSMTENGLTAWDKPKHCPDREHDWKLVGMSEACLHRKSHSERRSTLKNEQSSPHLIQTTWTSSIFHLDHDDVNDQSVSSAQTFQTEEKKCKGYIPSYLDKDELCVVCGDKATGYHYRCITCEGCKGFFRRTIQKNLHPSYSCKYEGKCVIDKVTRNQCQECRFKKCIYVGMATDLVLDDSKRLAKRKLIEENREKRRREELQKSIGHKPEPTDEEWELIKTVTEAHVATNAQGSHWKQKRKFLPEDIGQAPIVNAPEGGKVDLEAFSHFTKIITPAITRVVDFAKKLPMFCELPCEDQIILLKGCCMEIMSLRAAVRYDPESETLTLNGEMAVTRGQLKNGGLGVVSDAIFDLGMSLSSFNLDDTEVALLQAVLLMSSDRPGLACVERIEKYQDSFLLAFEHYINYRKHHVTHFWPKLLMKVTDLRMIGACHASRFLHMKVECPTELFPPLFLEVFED
# Phospholipid hydroperoxide glutathione peroxidase GPX4 (Homo sapiens), sequence (P36969 whole entry, looked up): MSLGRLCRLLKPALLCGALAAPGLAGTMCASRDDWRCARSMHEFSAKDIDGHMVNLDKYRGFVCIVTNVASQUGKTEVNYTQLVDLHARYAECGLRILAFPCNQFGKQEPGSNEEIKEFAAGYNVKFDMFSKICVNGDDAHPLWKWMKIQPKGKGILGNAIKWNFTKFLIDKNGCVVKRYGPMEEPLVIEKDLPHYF
# Cytochrome P450 3A4 (Homo sapiens), sequence (P08684 whole entry, looked up): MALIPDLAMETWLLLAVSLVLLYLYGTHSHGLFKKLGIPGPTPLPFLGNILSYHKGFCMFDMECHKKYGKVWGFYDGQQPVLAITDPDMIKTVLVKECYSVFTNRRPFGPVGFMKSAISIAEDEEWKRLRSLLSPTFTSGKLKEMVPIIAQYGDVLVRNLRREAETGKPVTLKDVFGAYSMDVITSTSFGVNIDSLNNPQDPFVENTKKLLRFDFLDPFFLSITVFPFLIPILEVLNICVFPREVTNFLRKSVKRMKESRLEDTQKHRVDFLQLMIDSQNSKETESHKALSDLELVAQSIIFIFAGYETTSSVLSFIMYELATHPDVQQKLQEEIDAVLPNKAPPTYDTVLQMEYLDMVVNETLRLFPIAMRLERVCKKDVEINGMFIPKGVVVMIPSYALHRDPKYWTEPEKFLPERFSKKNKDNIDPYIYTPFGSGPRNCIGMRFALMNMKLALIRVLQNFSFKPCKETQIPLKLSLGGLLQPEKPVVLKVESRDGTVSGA
# DNA dC->dU-editing enzyme APOBEC-3G (Homo sapiens), sequence (Q9HC16 whole entry, looked up): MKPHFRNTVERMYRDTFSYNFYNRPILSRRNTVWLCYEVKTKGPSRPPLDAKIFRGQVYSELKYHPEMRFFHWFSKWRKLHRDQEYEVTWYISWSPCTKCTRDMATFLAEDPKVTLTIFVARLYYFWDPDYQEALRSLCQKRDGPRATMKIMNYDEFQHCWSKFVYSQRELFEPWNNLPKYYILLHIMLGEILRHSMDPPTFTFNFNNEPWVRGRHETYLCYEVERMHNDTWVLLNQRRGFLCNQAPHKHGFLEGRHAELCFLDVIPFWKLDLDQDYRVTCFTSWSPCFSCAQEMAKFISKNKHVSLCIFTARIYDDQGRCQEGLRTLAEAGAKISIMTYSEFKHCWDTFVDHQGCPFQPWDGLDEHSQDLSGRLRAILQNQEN
structure (smiles),measurement,setting,value
Cc1cccc(O)c1,Potency,[1],inactive
same,activation,[2],1.46% (inactive) and -4.97% (inactive)
same,Potency,[3],inactive
same,max response,[4],-22.1% and -37.2%
same,Potency,[5],inactive
same,outcome,[6],inactive
same,outcome,[7],inactive
same,max response,[8],-8.57% and -4.8%
same,max response,[9],-27.1% (inactive) and -3.41% (inactive)
same,activity change % (negative = inhibition),[10],-9.11% (inactive) and -4.09% (inactive)
same,activation,[11],-5.47% (inactive) and -2.85% (inactive)
same,activation,[12],-0.103% (inactive) and -1.79% (inactive)
same,activation,[13],3.54% (inactive) and 0.802% (inactive)
same,max response,[14],-4.41% (inactive) and -2.22% (inactive)
same,Potency,[15],inactive
same,max response,[16],2.52% (inactive) and 7.45% (inactive)
same,max response,[17],-15.7% (inactive) and -2.81% (inactive)
same,Potency,[18],inactive
same,Potency,[19],inactive
same,Potency,[20],inactive
same,max response,[21],-3.23% (inactive) and 0.598% (inactive)
CONC(=O)c1ccccc1Nc1cc(Nc2cc(C)nn2C(C)C)ncc1Cl,Potency,[19],inactive
same,Potency,[20],inactive
same,Z-AUC,[22],0.959 (inactive)
same,Z-AUC,[22]; measured here: PEO1 parental Z-AUC,0.188
same,Z-AUC,[22]; measured here: PEO4 Z-AUC,0.196
O=c1cc(-c2cccc(O)c2)oc2c(O)c(O)ccc12,Potency,[23],0.1 µM (active)
same,Potency,[24],> 46 µM (inactive)
same,Potency,[25],> 46 µM (inactive)
same,Potency,[26],7.94 µM (active)
same,Potency,[27],15.8 µM (active)
same,outcome,[28],inactive
same,Potency,[29],inactive
same,outcome,[30],inactive
same,Potency,[19],inactive
